Luminol counter – counter-screen for Nox1 inhibitors: inhibitors of luminol chemiluminescence. HRP/luminol/H2O2 chemiluminescence counterscreen. inhibition, % at 6.7 µM. actives 0.4% (n = 16,000). AID 1823; note: reference of the scale not given here
rat GALR2 ag – activates the rat galanin receptor 2. O08726. cell-based GALR2 agonist screen. activation, % at 10 µM. actives 0.5% (n = 16,000). AID 833; in the data active = activation above about 15%
PME-1 Maybridge – Maybridge compound blocking human PME-1. Q9Y570. recombinant PME-1, FP-Rh probe fluorescence polarization. inhibition, % at 9 µM. actives 0.5% (n = 16,000); in the data active = inhibition above about 30%
Target sequence (Q9Y570 whole entry, looked up): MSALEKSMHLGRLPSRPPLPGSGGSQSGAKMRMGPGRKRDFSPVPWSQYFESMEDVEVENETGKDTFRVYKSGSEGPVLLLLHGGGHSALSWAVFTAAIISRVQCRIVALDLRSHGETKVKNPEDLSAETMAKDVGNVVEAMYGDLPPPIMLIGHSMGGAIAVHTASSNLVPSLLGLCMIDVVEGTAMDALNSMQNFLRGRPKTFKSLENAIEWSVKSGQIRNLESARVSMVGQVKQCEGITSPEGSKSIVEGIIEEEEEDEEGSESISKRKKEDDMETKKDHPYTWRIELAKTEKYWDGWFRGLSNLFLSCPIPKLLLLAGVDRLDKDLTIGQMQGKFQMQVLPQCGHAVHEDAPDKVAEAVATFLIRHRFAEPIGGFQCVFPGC
NOTCH agonist – NOTCH pathway agonism; actives 0.4% (n = 15,000); activation, % at 2.5 µM; NOTCH signaling luciferase reporter cells, luminescence; AID 434982; in the data active = activation above about 2.2%
Nox1 inhibitor – inhibitors of human NADPH oxidase 1 (Nox1); inhibition, % at 6.7 µM; HT29 cells, luminol chemiluminescence ROS; actives 0.81% (n = 16,000)
S1P1 ag – activates the human S1P1 receptor. P21453. activation, % at 4.5 µM. actives 1.5% (n = 16,000). S1P1 agonist cell-based reporter assay; in the data active = activation above about 80%
The depositor's hits bear a star; x = no result given. Only some compounds are listed: those with a hit (about 4.1% of all), similar ones and a draw of the others. Cut-off read from the data, not from the text of the source, unless noted: active = inhibition above about 75%; inactive = the rest.

SMILES | Luminol counter | rat GALR2 ag | PME-1 Maybridge | NOTCH agonist | Nox1 inhibitor | S1P1 ag
O=[N+]([O-])c1cccc(-c2ccc(/C=N/NC(=S)NCc3ccco3)o2)c1 | 2.9 | -6.7 | 36.4* | -0.8 | -19.7 | 10.3
CCOC(=O)C(NCCc1ccccc1)(NC(C)=O)C(F)(F)F (stereo not drawn) | -2.2 | -4.6 | -2.1 | -0.4 | -11.1 | 2.0
NC(=O)c1ccc(-c2ccc(Cl)cc2)s1 | -0.7 | -5.2 | 1.9 | 0.3 | 5.0 | 11.2
Cc1noc(C)c1C(=O)Nc1ccc(N2CCOCC2)nc1N1CCOCC1 | 3.5 | -2.0 | 5.7 | -0.5 | 77.5* | 0.6
O=[N+]([O-])c1cc(Br)cnc1Sc1n[nH]c(-c2ccccc2)n1 | 99.5* | -2.3 | 3.9 | -0.2 | 35.4 | 6.7
CCOC(=O)c1cnn(C(=O)COc2ccc(C(C)(C)C)cc2C(C)(C)C)c1N | 3.6 | -8.2 | -3.7 | 0.4 | -18.6 | 1.5
O=C(Nc1ccc(N2CCOCC2)cc1Cl)C1CCN(C(=O)OCc2ccccc2)CC1 | -2.6 | -8.4 | 1.3 | -0.2 | -8.5 | 101.5*
O=C(Nc1cncc(C#Cc2ccccc2)c1)N1CCOCC1 | -3.1 | -3.6 | -1.1 | 0.1 | -11.3 | -10.5
N#C/C(=N\Nc1ccc(F)cc1)C(=O)c1ccc(Cl)cc1 | 5.5 | -8.9 | 3.5 | 0.7 | -4.0 | 103.1*
CNc1ncnc(NNC(=O)Nc2ccc(OC(F)(F)F)cc2)c1[N+](=O)[O-] | 3.4 | -5.7 | 3.6 | -0.9 | -7.8 | -23.7
COc1cc(-c2n[nH]c(=S)n2C2CCCCC2)cc(OC)c1OC | 87.0* | -7.4 | 1.8 | -0.4 | 19.1 | -12.6
COc1cc(-c2n[nH]c(=S)n2-c2ccccc2Cl)cc(OC)c1OC | 95.2* | -3.1 | 0.9 | 0.3 | -7.6 | -26.1
CCOC(=O)Cc1c(C)[nH]c(C(=O)OCC)c1CC(=O)OCC | -0.1 | -3.7 | -0.9 | 0.2 | -67.8 | -12.3
CC(C)(C)c1cc2nc(C(F)(F)F)cc(NNC(=O)Nc3ccc(OC(F)(F)F)cc3)n2n1 | 7.1 | 0.3 | -105.9 | 0.5 | 88.1* | 82.0*
CCOC(=O)c1ccc(Oc2ccc(Cl)cc2Cl)c([N+](=O)[O-])c1 | -1.1 | -3.8 | -3.0 | -0.8 | 28.8 | 93.5*
O=S(=O)(O/N=C1\CCc2ccccc21)c1ccc(Cl)cc1 | 2.0 | -6.2 | -0.9 | 0.0 | -11.8 | -5.2
COc1ncc(C#N)c(N)n1 | -7.8 | -5.2 | 6.5 | 0.0 | 17.2 | 2.2
O=C(NCC(c1ccc[nH]1)C(F)(F)F)Nc1ccccc1 (stereo not drawn) | 2.1 | -7.3 | -0.8 | -0.1 | -32.2 | 7.1
CCOC(=O)c1c(NC(=O)c2ccc3ncccc3c2)sc(C)c1C | 0.1 | 41.8* | 1.6 | -0.5 | 1.1 | -0.6
N#Cc1cnc(Oc2ccc(Cl)cc2)nc1N | 0.8 | 21.4* | -0.3 | -0.4 | -56.2 | -8.5
Cc1nc(C)c(-c2n[nH]c(=S)n2C)s1 | 99.7* | -2.6 | 3.4 | -0.1 | 5.7 | -3.0
O=C(NCc1ccco1)c1ccc(Cl)cc1[N+](=O)[O-] | -0.6 | -4.5 | -0.1 | -0.2 | 12.7 | 13.5
O=C(Cc1ccc([N+](=O)[O-])cc1)Nc1c(F)cccc1F | -5.2 | -3.4 | 1.0 | 0.9 | 9.5 | -5.1
O=C(Oc1cccc2[nH]ccc12)c1ccc(C(F)(F)F)cc1 | 0.3 | 1.9 | 2.8 | -0.6 | 79.5* | -6.8
COCCCNC(=S)Nc1cc(C)ccc1NS(=O)(=O)c1ccc(C)cc1 | -7.3 | -3.4 | 3.7 | -0.8 | 32.0 | -4.5
SMILES | Luminol counter | rat GALR2 ag | PME-1 Maybridge | NOTCH agonist | Nox1 inhibitor | S1P1 ag
COC(=O)c1cscc1OC(=O)c1ccc(C(F)(F)F)cc1 | 3.4 | -1.2 | -2.1 | -0.4 | -118.4 | 15.3
Clc1ccc(-n2nnc(/C=C/C=C/N3CCOCC3)n2)cc1 | 1.8 | 29.9* | -19.8 | -0.8 | -29.2 | 5.3
N/C(=N\OC(=O)c1ccc(OCC(F)(F)F)nc1)c1cccc(Cl)c1 | -0.2 | -6.2 | 0.9 | -0.6 | -35.0 | 94.7*
CC1(C)OC(=O)C(=Cc2cccn2-c2ccc(C(F)(F)F)cc2)C(=O)O1 | 5.0 | -5.8 | -0.3 | x | -42.5 | 7.6
CN(C)c1ccc(/C=N/NC2=NCCN2)cc1 | -22.5 | -5.7 | 1.2 | -0.5 | -2.8 | 6.9
Cc1cc(C)c(-c2ccn(C(=O)c3cc(-c4ccccc4)oc3C)n2)[nH]1 | 3.4 | -3.3 | 4.0 | -0.4 | -32.6 | -22.8
CC(C)Nc1c(-c2ccccc2)oc2ccc(C(=O)O)cc2c1=O | -2.6 | 28.3* | 1.7 | -0.1 | -3.2 | -1.8
C#CCOc1ccc(C(=O)OCC)cc1 | -7.8 | -5.0 | 8.1 | -0.8 | 20.3 | 9.6
O=[N+]([O-])c1ccc(Oc2nc3cc(Cl)ccc3s2)c(C2SCCS2)c1 | -2.4 | -5.3 | 0.9 | -0.3 | -13.9 | 2.6
CCCc1cnc(N2CCN(C(=O)NS(=O)(=O)c3ccc(C)cc3)CC2)nc1 | -3.5 | -7.8 | -1.4 | x | -5.0 | -25.6
CC1(C)CC(Nc2ccc(Nc3ccccc3)cc2)CC(C)(C)N1 | 3.9 | 0.2 | 4.6 | -0.3 | 103.4* | -8.9
Cc1cc(=O)n2ncnc2n1CC(=O)NNC(=S)Nc1ccc(Cl)cc1Cl | 75.1* | -6.3 | 1.2 | -0.4 | 7.5 | -15.8
CC(C)(C)C(=O)N1NC(=Nc2ccccc2)SC1(C)C | 6.9 | -6.8 | -1.5 | 0.4 | -26.8 | -44.0
CC(C)(C)c1cc(C(F)(F)F)[nH]n1 | -0.5 | -3.2 | -1.1 | 0.4 | -5.6 | 7.2
O/N=C/c1ccc(-c2cc(C(F)(F)F)cc(C(F)(F)F)c2)o1 | -1.0 | -6.9 | -5.4 | 0.3 | -57.2 | 92.0*
Cc1cc(C(=O)Nc2ccccc2N2CCCCC2)nn1C | 0.3 | -7.5 | -1.5 | -0.1 | -5.7 | -32.0
CN(CCC#N)c1ccc(C=NCCCN=Cc2ccc(N(C)CCC#N)cc2)cc1 | 2.1 | -1.4 | 3.9 | -0.4 | -72.6 | 101.3*
CSc1sc(C(=O)O)cc1-c1nc(-c2ccc(Cl)cc2)cs1 | -0.5 | -7.5 | -1.6 | 0.4 | -11.1 | 4.7
O=C(Cc1ccc([N+](=O)[O-])cc1)Nc1nccs1 | -1.8 | -6.4 | 3.6 | 3.0* | 0.0 | 2.3
O=S(=O)(Nc1[nH]ncc1Br)c1ccc(Cl)s1 | -1.7 | -4.8 | 1.4 | -0.1 | -52.0 | 3.2
O=[N+]([O-])c1cc(Br)c(Oc2cncc(Cl)c2)cc1Oc1cncc(Cl)c1 | 1.8 | -10.4 | 52.3* | 0.1 | 54.9 | 23.0
CCn1nc(C)cc1-c1nnc(SCc2ccc(C(F)(F)F)cc2)o1 | -3.5 | -6.6 | 1.3 | -0.1 | 1.6 | 96.9*
Cc1oc(-c2ccccc2)cc1C(=O)N1CCN(c2ncc(C(F)(F)F)cc2Cl)CC1 | -5.9 | -8.6 | -2.3 | 2.3* | 22.5 | -2.2
CCn1c(-c2cc(-c3ccccc3)sc2N)n[nH]c1=S | 5.8 | 0.1 | 9.7 | -0.6 | 97.7* | 6.3
CCn1nc(C)cc1-c1nnc(-c2ccccc2Cl)o1 | -2.7 | -2.7 | 4.0 | 0.1 | -33.8 | 23.1
C=CCn1c(C(C)Oc2ccc(Cl)cc2)n[nH]c1=S (stereo not drawn) | 93.8* | -4.0 | -0.1 | 0.8 | 10.4 | 15.6
O=S(=O)(NCc1ccccc1)c1cc(Br)c(Br)s1 | -1.3 | -2.0 | 73.8* | 0.2 | -26.1 | 0.2
CCn1c(CN2c3ccccc3Sc3ccccc32)n[nH]c1=S | 16.3 | -7.9 | 14.2 | 0.5 | 25.6 | -0.1
